From PubChem BioAssay (EPA / NIEHS)
Where “and” joins values, the source holds several entries; their conditions need not be identical. Equal values may be shown once. A structure can be active in one record and inactive in another. Calls of active or inactive are those of the source. Rule for the calls: active = hit-call score of the fitted dose curve at least 0.9, where 1 is the maximum; inactive = score below 0.9.

Experiments:
Conditions in all cases: mRNA level, 48 h; actives raise or lower the signal
[1] = read-out: Protein phosphatase 2A (PPP2R4), PTPA (gene 5524); test: LTEA_HepaRG_PPP2R4: Life Technologies and Expression Analysis (LTEA) Assay for Protein phosphatase 2A (PPP2R4) using HepaRG (AID 2283522)
Summary of the method: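 Gene-expression endpoint in HepaRG hepatic cells: 48 h treatment across eight half-log concentrations up to 100 uM in 0.5% DMSO. PPP2R4 mRNA by qRT-PCR, normalized to three endogenous control genes.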

[2] = read-out: Phosphatase and tensin (PTEN), PTEN (gene 5728); test: LTEA_HepaRG_PTEN: Life Technologies and Expression Analysis (LTEA) Assay for Phosphatase and tensin (PTEN) using HepaRG (AID 2283523)
Summary of the method: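 Differentiated human HepaRG cells, plated 48 h then switched to serum-free induction medium, were exposed in duplicate for 48 h to eight half-log concentrations up to 100 uM in 0.5% DMSO. PTEN mRNA measured by TaqMan qRT-PCR, normalized to ACTB/GAPDH/POLR2A, bidirectional fit versus DMSO.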

[3] = read-out: solute carrier (SLC22A1), SLC22A1 (gene 6580); test: LTEA_HepaRG_SLC22A1: Life Technologies and Expression Analysis (LTEA) Assay for solute carrier (SLC22A1) using HepaRG (AID 2283524)
Summary of the method: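 Human HepaRG cells were plated 48 h, switched to serum-free induction medium, then exposed in duplicate for 48 h to 8-point half-log series from 100 uM in 0.5% DMSO. SLC22A1 mRNA measured by qRT-PCR, normalized to ACTB/GAPDH/POLR2A, fitted bidirectionally versus DMSO.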

[4] = read-out: Pyruvate Dehydrogenase Kinase 4 (PDK4), PDK4 (gene 5166); test: LTEA_HepaRG_PDK4: Life Technologies and Expression Analysis (LTEA) Assay for Pyruvate Dehydrogenase Kinase 4 (PDK4) using HepaRG (AID 2283525)
Summary of the method: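 Differentiated human HepaRG cells, pre-cultured 48 h, were exposed in duplicate for 48 h in serum-free induction medium to eight half-log concentrations up to 100 uM in 0.5% DMSO. PDK4 mRNA was quantified by qRT-PCR, normalized to ACTB, GAPDH and POLR2A, bidirectional fitting versus DMSO.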

[5] = read-out: NAD(P)H dehydrogenase [quinone] 1 (NQO1), NQO1 (gene 1728); test: LTEA_HepaRG_NQO1: Life Technologies and Expression Analysis (LTEA) Assay for NAD(P)H dehydrogenase [quinone] 1 (NQO1) using HepaRG (AID 2283526)
Summary of the method: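 Human HepaRG hepatic cells received chemicals for 48 h in serum-free induction medium with 0.5% DMSO, up to 100 uM. Expression was assessed by TaqMan qRT-PCR against housekeeping controls and fitted bidirectionally against DMSO.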

[6] = read-out: Nuclear factor erythroid 2-related factor 2 (Homo sapiens) (UniProt Q16236); test: LTEA_HepaRG_NFE2L2: Life Technologies and Expression Analysis (LTEA) Assay for Nuclear factor erythroid 2-related factor 2 (NFE2L2) Transcription Factor using HepaRG (AID 2283527)
Summary of the method: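 Differentiated human HepaRG cells in serum-free induction medium were exposed for 48 h to eight concentrations (top 100 uM, half-log dilutions, 0.5% DMSO), in duplicate. NFE2L2 mRNA was quantified by TaqMan qRT-PCR, normalized to ACTB, GAPDH and POLR2A, with bidirectional fitting versus DMSO.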

[7] = read-out: succinate dehydrogenase complex iron sulfur subunit B (SDHB), SDHB (gene 6390); test: LTEA_HepaRG_SDHB: Life Technologies and Expression Analysis (LTEA) Assay for succinate dehydrogenase complex iron sulfur subunit B (SDHB) using HepaRG (AID 2283528)
Summary of the method: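 HepaRG cells (~100,000/well, plated 48 h) exposed in duplicate for 48 h in serum-free induction medium to 8-point half-log series from 100 uM in 0.5% DMSO; mRNA by qRT-PCR normalised to ACTB, GAPDH, POLR2A; bidirectional fit versus DMSO.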

[8] = read-out: Signal transducer and activator of transcription 3 (Homo sapiens) (UniProt P40763); test: LTEA_HepaRG_STAT3: Life Technologies and Expression Analysis (LTEA) Assay for Signal transducer and activator of transcription (STAT3) using HepaRG (AID 2283529)
Summary of the method: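 Differentiated human HepaRG cells in serum-free induction medium were exposed in duplicate for 48 h to eight half-log concentrations up to 100 uM in 0.5% DMSO. STAT3 mRNA was quantified by TaqMan qRT-PCR, normalized to ACTB, GAPDH and POLR2A, and fitted bidirectionally against DMSO.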

[9] = read-out: solute carrier (SLCO1B1), SLCO1B1 (gene 10599); test: LTEA_HepaRG_SLCO1B1: Life Technologies and Expression Analysis (LTEA) Assay for solute carrier (SLCO1B1) using HepaRG (AID 2283530)
Summary of the method: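 Human HepaRG cultures treated for 48 h with an eight-concentration half-log series topping at 100 uM; SLCO1B1 measured by qRT-PCR and fitted bidirectionally relative to DMSO.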

[10] = read-out: sulfotransferase 2A1 (SULT2A1), SULT2A1 (gene 6822); test: LTEA_HepaRG_SULT2A1: Life Technologies and Expression Analysis (LTEA) Assay for sulfotransferase 2A1 (SULT2A1) using HepaRG (AID 2283531)
Summary of the method: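 Gene-expression endpoint in a human liver cell line: SULT2A1 mRNA change after 48 h chemical treatment, curves fitted in both directions relative to 0.5% DMSO vehicle. Concentrations spanned eight half-log steps from 100 uM.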

[11] = read-out: Transforming Growth Factor (TGFA), TGFA (gene 7039); test: LTEA_HepaRG_TGFA: Life Technologies and Expression Analysis (LTEA) Assay for Transforming Growth Factor (TGFA) using HepaRG (AID 2283532)
Summary of the method: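 Differentiated human HepaRG cells, plated 48 h then switched to serum-free induction medium, were exposed in duplicate for 48 h to 8-point half-log series from 100 uM in 0.5% DMSO. TGFA mRNA measured by qRT-PCR, normalized to ACTB/GAPDH/POLR2A, bidirectional fit versus DMSO.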

[12] = read-out: Transforming Growth Factor (TGFB1), TGFB1 (gene 7040); test: LTEA_HepaRG_TGFB1: Life Technologies and Expression Analysis (LTEA) Assay for Transforming Growth Factor (TGFB1) Transporter using HepaRG (AID 2283533)
Summary of the method: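 Eight-point concentration-response (max 100 uM, half-log) in HepaRG under serum-free induction conditions, 48 h. TGFB1 mRNA by qRT-PCR, housekeeping-normalized.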

TIMP1, TIMP1 (gene 7076) = test: LTEA_HepaRG_TIMP1: Life Technologies and Expression Analysis (LTEA) Assay for TIMP1 using HepaRG (AID 2283534)
Summary of the method: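 TIMP1 induction or repression in HepaRG cells after 48 h chemical exposure (eight concentrations, highest 100 uM), assessed by normalized qRT-PCR with bidirectional fitting to DMSO controls.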

[13] = read-out: Tumor necrosis factor receptor 1 (TNFRSF1A), TNFRSF1A (gene 7132); test: LTEA_HepaRG_TNFRSF1A: Life Technologies and Expression Analysis (LTEA) Assay for Tumor necrosis factor receptor 1 (TNFRSF1A) using HepaRG (AID 2283535)
Summary of the method: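 Assay uses 48 h chemical treatment of differentiated HepaRG monolayers, tested in duplicate at eight concentrations from 100 uM downward in 0.5% DMSO. mRNA is normalized to ACTB, GAPDH and POLR2A, with induction or suppression fitted relative to vehicle.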

[14] = read-out: Thyroid Hormone Responsive (THRSP), THRSP (gene 7069); test: LTEA_HepaRG_THRSP: Life Technologies and Expression Analysis (LTEA) Assay for Thyroid Hormone Responsive (THRSP) using HepaRG (AID 2283536)
Summary of the method: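 Differentiated human HepaRG cells were exposed in duplicate for 48 h in serum-free induction medium to eight concentrations (top 100 uM, half-log steps, 0.5% DMSO). Expression was quantified by TaqMan qRT-PCR, normalized to ACTB, GAPDH and POLR2A, with bidirectional fitting against DMSO.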

[15] = read-out: UDP glucuronosyltransferase (UGT1A1), UGT1A1 (gene 54658); test: LTEA_HepaRG_UGT1A1: Life Technologies and Expression Analysis (LTEA) Assay for UDP glucuronosyltransferase (UGT1A1) using HepaRG (AID 2283538)
Summary of the method: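 Human liver HepaRG cultures receive test chemical for 48 h, up to 100 uM in 0.5% DMSO, with phenobarbital induction controls. UGT1A1 mRNA is measured by qRT-PCR and normalized to ACTB, GAPDH and POLR2A.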

[16] = read-out: UDP glucuronosyltransferase (UGT1A6), UGT1A6 (gene 54578); test: LTEA_HepaRG_UGT1A6: Life Technologies and Expression Analysis (LTEA) Assay for UDP glucuronosyltransferase (UGT1A6) using HepaRG (AID 2283539)
Summary of the method: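 Measures mRNA change in HepaRG hepatic cells exposed 48 h to chemicals (eight-point, maximum 100 uM, 0.5% DMSO vehicle) in serum-free induction medium. Expression normalized to endogenous controls; DMSO served as negative control and baseline.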

[17] = read-out: X-box binding protein 1 (XBP1), XBP1 (gene 7494); test: LTEA_HepaRG_XBP1: Life Technologies and Expression Analysis (LTEA) Assay for X-box binding protein 1 (XBP1) using HepaRG (AID 2283540)
Summary of the method: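 Eight concentrations (half-log, highest 100 uM, 0.5% DMSO) tested in duplicate on HepaRG cells over 48 h in serum-free induction medium; qRT-PCR of XBP1 normalised to ACTB, GAPDH, POLR2A.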

[18] = read-out: Cellular tumor antigen p53 (Homo sapiens) (UniProt P04637); test: LTEA_HepaRG_TP53: Life Technologies and Expression Analysis (LTEA) Assay for Tumor Protein P53 (TP53) using HepaRG (AID 2283537)
Summary of the method: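 Differentiated HepaRG cells in serum-free induction medium exposed 48 h in duplicate to 8 half-log concentrations, top 100 uM, 0.5% DMSO. TP53 mRNA by TaqMan qRT-PCR (Fluidigm), normalized to ACTB, GAPDH, POLR2A; fitted bidirectionally versus DMSO.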

Measured: AC50

Chain of Signal transducer and activator of transcription 3 (Homo sapiens) (P40763 whole entry, looked up): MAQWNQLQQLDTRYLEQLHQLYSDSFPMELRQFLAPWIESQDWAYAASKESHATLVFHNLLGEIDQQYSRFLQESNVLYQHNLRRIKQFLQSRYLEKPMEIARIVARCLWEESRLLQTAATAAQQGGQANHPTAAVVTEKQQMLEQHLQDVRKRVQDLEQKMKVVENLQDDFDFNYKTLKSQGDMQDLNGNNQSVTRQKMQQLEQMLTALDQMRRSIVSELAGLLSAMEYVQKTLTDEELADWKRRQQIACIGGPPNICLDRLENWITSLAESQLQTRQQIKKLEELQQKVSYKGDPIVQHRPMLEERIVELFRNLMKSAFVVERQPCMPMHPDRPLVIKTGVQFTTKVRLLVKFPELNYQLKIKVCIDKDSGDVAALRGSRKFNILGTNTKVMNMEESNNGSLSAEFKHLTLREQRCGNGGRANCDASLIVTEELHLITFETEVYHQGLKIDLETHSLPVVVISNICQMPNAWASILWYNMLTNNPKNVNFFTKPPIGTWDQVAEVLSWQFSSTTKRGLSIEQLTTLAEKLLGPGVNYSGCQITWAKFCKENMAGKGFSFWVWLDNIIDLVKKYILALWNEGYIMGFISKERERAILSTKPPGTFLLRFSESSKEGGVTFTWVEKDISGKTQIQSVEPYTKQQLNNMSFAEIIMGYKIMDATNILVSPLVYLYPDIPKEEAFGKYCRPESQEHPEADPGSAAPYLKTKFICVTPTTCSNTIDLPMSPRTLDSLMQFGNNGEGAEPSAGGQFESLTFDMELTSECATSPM
Chain of Nuclear factor erythroid 2-related factor 2 (Homo sapiens) (Q16236 whole entry, looked up): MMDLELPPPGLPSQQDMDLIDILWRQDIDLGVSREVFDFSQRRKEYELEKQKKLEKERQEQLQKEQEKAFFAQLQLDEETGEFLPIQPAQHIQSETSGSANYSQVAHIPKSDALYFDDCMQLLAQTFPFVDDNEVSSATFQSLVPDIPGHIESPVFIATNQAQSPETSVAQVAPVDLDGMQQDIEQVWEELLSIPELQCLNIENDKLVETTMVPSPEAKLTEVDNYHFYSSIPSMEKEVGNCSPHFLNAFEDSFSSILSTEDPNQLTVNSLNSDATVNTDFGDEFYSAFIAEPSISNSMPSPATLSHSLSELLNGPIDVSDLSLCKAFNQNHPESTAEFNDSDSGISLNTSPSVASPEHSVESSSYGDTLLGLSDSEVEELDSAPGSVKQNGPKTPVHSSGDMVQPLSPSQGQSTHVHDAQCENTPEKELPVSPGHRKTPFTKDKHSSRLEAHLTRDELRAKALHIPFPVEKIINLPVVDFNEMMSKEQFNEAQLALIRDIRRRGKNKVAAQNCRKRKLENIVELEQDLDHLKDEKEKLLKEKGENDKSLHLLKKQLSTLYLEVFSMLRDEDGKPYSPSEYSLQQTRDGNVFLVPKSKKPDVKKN
Chain of Cellular tumor antigen p53 (Homo sapiens) (P04637 whole entry, looked up): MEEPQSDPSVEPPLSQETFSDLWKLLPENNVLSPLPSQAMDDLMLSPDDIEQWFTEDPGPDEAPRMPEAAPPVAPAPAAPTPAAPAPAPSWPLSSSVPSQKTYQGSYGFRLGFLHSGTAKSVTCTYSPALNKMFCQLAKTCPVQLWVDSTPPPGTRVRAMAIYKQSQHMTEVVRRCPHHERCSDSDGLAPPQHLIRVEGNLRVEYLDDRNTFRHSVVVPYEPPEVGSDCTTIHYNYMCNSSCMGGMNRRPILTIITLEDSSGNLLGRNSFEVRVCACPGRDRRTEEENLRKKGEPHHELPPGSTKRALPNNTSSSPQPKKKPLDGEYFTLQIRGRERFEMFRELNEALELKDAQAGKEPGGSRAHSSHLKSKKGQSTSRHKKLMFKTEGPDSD

CO/C=C(/C(=O)OC)c1ccccc1Oc1cc(Oc2ccccc2C#N)ncn1
inactive: [1] | [2] | [4] | [5] | [6] | [7] | [8] | [12] | TIMP1, TIMP1 (gene 7076) | [13] | [14] | [17]
active: [3] 78 µM and 70.5 µM and 68.7 µM | [4] 18.6 µM | [6] 77.7 µM and 74.5 µM | [9] 76.2 µM and 72.9 µM and 75.6 µM | [10] 80.9 µM and 81.2 µM and 94.4 µM | [11] 84.4 µM and 81.8 µM and 84.8 µM | [14] 93.2 µM and 80.5 µM | [15] 88.7 µM and 87.6 µM and 83.3 µM | [16] 78.4 µM and 80.9 µM and 86.7 µM

CC1COC(Cn2cncn2)(c2ccc(Oc3ccc(Cl)cc3)cc2Cl)O1 (stereo not given)
active: [1] 80.6 µM | [2] 78.5 µM | [3] 9.15 µM | [6] 19.7 µM | [7] 84.8 µM | [9] 12.8 µM | [10] 19.6 µM | [11] 13.6 µM | [12] 89.8 µM | TIMP1, TIMP1 (gene 7076) 77 µM | [13] 72.2 µM | [14] 7.86 µM | [15] 50 µM | [16] 63.9 µM
inactive: [4] | [5] | [8] | [17]

COC(=O)C(C)Oc1ccc(Oc2ccc(Cl)cc2Cl)cc1 (stereo not given)
active: [3] 50 µM | [4] 32.6 µM | [14] 40 µM | [15] 20.7 µM
inactive: all other assays above

COc1ccc(C(c2ccc(OC)cc2)C(Cl)(Cl)Cl)cc1
active: [3] 84.8 µM | [6] 12.7 µM | [7] 33.2 µM | [14] 81.7 µM | [15] 12 µM | [16] 79.2 µM
not listed: [18]
inactive: all other assays above

CC(Oc1ccc(Cl)cc1Cl)C(=O)O (stereo not given)
active: [4] 50 µM
inactive: all other assays above
